Results: PubChem BioAssay (NCATS)
Results filed as inconclusive are left out. A number with no mark means an inactive call. Calls of active or inactive are those of the source. The call rests on the fitted dose curve; in most records, active means well fitted cell-killing curve with a large enough effect; inconclusive means small, poorly fitted or top-dose-only effect; inactive means flat fitted curve, though single readings scatter.

Test: Cell Viability - LYMP2-010 (AID 981);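 further: cells exposed to compound for 24 hours at 37 °C; nearly all actives have a fitted effect of over 55% in size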
Conditions: LYMP2-010 lymphoblastoid cell viability, qHTS; series mostly up to 92.2 µM; activity, negative = cytotoxicity: at the top concentration
How it was run: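 This 24 hr viability screen uses LYMP2-010 lymphoblastoid cells, quantifies ATP via luciferase luminescence, and derives AC50 from Hill fits of qHTS concentration-response data.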
On the % scale 0 is the no-effect control and ±100 the full control effect; potency means the concentration at half of the fitted maximal effect.

Compound	activity, negative = cytotoxicity [%]	Potency
CCCN(CCC)C(=O)SCC	-18.7	
COc1ccc2nc(N)sc2c1	-14.5	
ClCCCl	-5.76	
CCC(O)OC(O)CC (stereo unspecified)		inactive
C=Cc1ccccc1Cl	-4.27	
c1ccc2c(c1)c1cccc3ccc4cccc2c4c31	10.6	
Cc1cccc([N+](=O)[O-])c1C	-7.08	
CCCCCCCCO	-3.75	
CC(C)=CCCC(C)CCO (stereo unspecified)	-4.66	
O=[N+]([O-])c1cccc(Cl)c1Cl	-15.2	
CCO[Si](CCCN)(OCC)OCC	-10.9	
Clc1cc(Cl)c(Cl)cc1Cl	-19.2	
CCO	-7.62	
C=CC(=O)OCCOCCOCCOCCOC(=O)C=C		15.8 µM (active)
Clc1cc(Cl)c(Cl)c(Cl)c1Cl	0.2	
CCCCC(CC)CN (stereo unspecified)		inactive
O=NO		inactive
c1ccc2c(c1)[nH]c1ccccc12	1.02	
OCCNCCO	-18.7	
Nc1ccc(Cl)cc1Cl	-9.95	
CCC(C)c1ccccc1O (stereo unspecified)		inactive
CC1=CC(C)(C)Nc2ccccc21		inactive
CN(C)C=O		inactive
Cc1ccc(N)c([N+](=O)[O-])c1	-6.89	
CCCCOCCO		inactive
CC(=O)OC/C=C(\C)CCC=C(C)C	-14.2	
